The test system of one assay is CAMK4. The conditions noted are these: concentration: 1 μM, replicates: in singlicate; n = 1.
In the next assay the test system is CAMKK1. The note with it: concentration: 1 μM, replicates: in singlicate; n = 1.
A further assay concerns CAMKK2. The conditions noted are these: concentration: 1 μM, replicates: in singlicate; n = 1.
For a further assay, the system named is CASK. The note with it: concentration: 1 μM, replicates: in singlicate; n = 1.
In the next assay the test system is T1, CDC2L1.
T1 construct: gene CDK11B
The conditions noted are these: concentration: 1 μM, replicates: in singlicate; n = 1.

A further assay deals with CDC2L2. The note with it: concentration: 1 μM, replicates: in singlicate; n = 1.
The next assay relates to T2, CDC2L5.
T2 construct: gene CDK13
The conditions noted are these: n = 1.

Another assay concerns T3, CDK11.
T3 construct: gene CDK19
The conditions noted are these: concentration: 1 μM, replicates: in singlicate; n = 1.

For another assay, the system named is CDK2. The note with it: concentration: 1 μM, replicates: in singlicate; n = 1.
The test system of the next assay is CDK3. The conditions noted are these: concentration: 1 μM, replicates: in singlicate; n = 1.
The mark [1] stands for this setting: concentration: 1 μM, replicates: in singlicate.

Where two headings read alike, the source gives them in different places.
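Note: KINOMEscan kinase panel screen.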

For `O=C(Nc1n[nH]c2nc(-c3cccs3)c(Br)cc12)C1CCCC1` [SB-743341], the “%Inh” value in the assay with CAMK4 stood at 0%; in the assay with CAMKK1 it was 7%; in the assay with CAMKK2 it was 0%; in the assay on CASK, 12%; with CDC2L1, 1%; in the assay with CDC2L2 it was 0%. Also, the “%Inh” value in the assay on CDC2L5 (setting [1]) was determined as 13%; in the assay with CDK11 it was 0%; with CDK2 it was 75%; in the assay on CDK3 it was 67%.

In the case of `Nc1ncnc2occ(-c3ccc4c(c3)CCN4C(=O)Cc3cc(F)ccc3F)c12` [GSK2645446], the “%Inh” value is listed as 0% with CAMK4; 0% in the assay with CAMKK1; 13% in the assay with CAMKK2; 0% in the assay on CASK; 0% in the assay with CDC2L1; 12% in the assay on CDC2L2. Besides, the “%Inh” value is 0% in the assay with CDC2L5 (setting [1]), 81% with CDK11, 0% with CDK2 and 0% in the assay on CDK3.

With `Fc1ccc(-c2nc3n(c2-c2ccncc2)CCS3)cc1` [GI98581], the “%Inh” value was 0% in the assay on CAMK4; 8% in the assay with CAMKK1; 0% in the assay on CAMKK2; 20% with CASK; 0% with CDC2L1; 0% in the assay with CDC2L2. Besides, the “%Inh” value was found to be 0% with CDC2L5 (setting [1]), 7% with CDK11, 6% with CDK2 and 24% in the assay on CDK3.

For `O=C1NC(=O)C(c2ccc(Cl)cc2)=C1Nc1ccc(O)cc1` [SB-340867], the “%Inh” value came to 0% with CAMK4; 0% in the assay with CAMKK1; 0% in the assay with CAMKK2; 4% in the assay with CASK; 0% in the assay with CDC2L1; 0% in the assay with CDC2L2. The “%Inh” value amounted to 0% with CDC2L5 (setting [1]), 0% in the assay on CDK11, 0% in the assay with CDK2 and 4% in the assay on CDK3.

As for `CCn1c(-c2ccccc2)nc2cnccc21` [SB-733416], the “%Inh” value in the assay on CAMK4 is on record as 13%; in the assay on CAMKK1 it was 0%; with CAMKK2, 0%; with CASK, 18%; in the assay on CDC2L1, 0%; with CDC2L2, 0%. In addition, the “%Inh” value was 98.3% in the assay with CDC2L5 (setting [1]), 0% in the assay on CDK11, 12% with CDK2 and 19% with CDK3.

For `COc1ccc(Nc2nccc(NCCNC(=O)Nc3cc(C)ccc3C)n2)cc1` [GSK1379899], the “%Inh” value in the assay on CAMK4 was 0%; with CAMKK1, 13%; with CAMKK2, 0%; in the assay on CASK, 0%; in the assay on CDC2L1, 0%; in the assay on CDC2L2, 0%. The “%Inh” value in the assay with CDC2L5 (setting [1]) came to 0%; in the assay with CDK11, 0%; in the assay on CDK2 it was 0%; in the assay with CDK3 it was 6%.

On to `Cc1ccc(NC(=O)Nc2ccccc2)cc1-c1ccc(C(=O)Nc2ccncc2)cc1` [GSK1398471], for which the “%Inh” value in the assay with CAMK4 stood at 0%; in the assay with CAMKK1 it was 0%; in the assay on CAMKK2, 19%; in the assay on CASK, 0%; in the assay on CDC2L1 it was 0%; in the assay on CDC2L2, 13%. Besides, the “%Inh” value with CDC2L5 (setting [1]) turned out to be 0%; in the assay with CDK11, 11%; in the assay with CDK2 it was 1%; with CDK3, 0%.

`CCCCc1nn2ncccc2c1-c1ccnc(NC2CC2)n1` [GW684374]: the “%Inh” value with CAMK4 is listed as 0%; in the assay with CAMKK1, 0%; in the assay on CAMKK2, 14%; in the assay with CASK, 0%; in the assay on CDC2L1, 0%; with CDC2L2, 11%. In addition, the “%Inh” value in the assay on CDC2L5 (setting [1]) worked out at 0%; in the assay on CDK11, 5%; in the assay on CDK2, 0%; in the assay with CDK3, 0%.

For the molecule `COC(=O)c1cccc(NC(=O)NC2CCN(c3ccnc(Nc4ccc(F)cc4)n3)C2)c1` (centres unmarked) [GSK1379725], the “%Inh” value is 0% in the assay on CAMK4; 0% with CAMKK1; 0% with CAMKK2; 25% in the assay with CASK; 0% in the assay on CDC2L1; 0% in the assay with CDC2L2. Moreover, the “%Inh” value worked out at 0% in the assay on CDC2L5 (setting [1]), 68% in the assay with CDK11, 0% in the assay on CDK2 and 4% in the assay with CDK3.

Turning to `COc1ccc2cc(-c3nc(-c4ccccc4C(C)C)[nH]c3-c3ccncc3)ccc2c1` [SB-660566], the “%Inh” value stood at 7% with CAMK4; 8% in the assay with CAMKK1; 0% in the assay on CAMKK2; 7% in the assay on CASK; 0% in the assay with CDC2L1; 2% in the assay with CDC2L2. The “%Inh” value in the assay on CDC2L5 (setting [1]) was determined as 0%; in the assay with CDK11, 33%; in the assay on CDK2, 0%; with CDK3, 13%.

Take `COc1cc2ncnc(Nc3cccc(Br)c3)c2cc1OC.Cl` [GI230329]: the “%Inh” value with CAMK4 is reported as 0%; with CAMKK1 it was 20%; in the assay with CAMKK2, 16%; in the assay with CASK it was 18%; in the assay with CDC2L1, 0%; with CDC2L2, 14%. Besides, the “%Inh” value is 0% in the assay on CDC2L5 (setting [1]), 0% with CDK11, 0% in the assay on CDK2 and 6% with CDK3.

Take `CNc1nc(-c2ccc3c(N)n[nH]c3c2)cc(N2C[C@@H](C(=O)NC3CCCCC3)OC[C@H]2C)n1` [GSK2375584]: the “%Inh” value with CAMK4 came out at 0%; in the assay on CAMKK1, 21%; in the assay on CAMKK2 it was 35%; in the assay on CASK it was 12%; with CDC2L1, 0%; with CDC2L2, 25%. The “%Inh” value with CDC2L5 (setting [1]) was 0%; in the assay on CDK11, 16%; in the assay on CDK2 it was 0%; with CDK3, 0%.

In the case of `CC(C)c1ccc(O)cc1Nc1ccnc2ccc(C(F)(F)F)cc12` [GW482059], the “%Inh” value is given as 14% with CAMK4; 0% in the assay on CAMKK1; 0% in the assay with CAMKK2; 0% in the assay with CASK; 0% in the assay on CDC2L1; 5% in the assay with CDC2L2. Further, the “%Inh” value with CDC2L5 (setting [1]), in the assay with CDK11, in the assay on CDK2 and in the assay with CDK3 was 0% throughout.

Consider `Cl.Cl.Cl.N#Cc1ccc(CCNc2nccc(-c3cccc(CN4CCNCC4)c3)n2)cc1` [GSK2137462], for which the “%Inh” value turned out to be 1% with CAMK4; 35% in the assay on CAMKK1; 22% in the assay with CAMKK2; 0% in the assay on CASK; 0% in the assay on CDC2L1; 6% in the assay on CDC2L2. Also, the “%Inh” value with CDC2L5 (setting [1]), in the assay with CDK11, with CDK2 and with CDK3 was 0% in each case.

As for `CS(=O)(=O)Cc1ccc(Nc2nccc(-c3c(-c4cccc(NC(=O)C5CCCCC5)c4)nn4ncccc34)n2)cc1` [GSK350559], the “%Inh” value in the assay with CAMK4 was found to be 0%; in the assay with CAMKK1 it was 0%; in the assay with CAMKK2, 0%; in the assay with CASK, 34%; in the assay with CDC2L1, 0%; in the assay on CDC2L2, 27%. Moreover, the “%Inh” value was 30% in the assay with CDC2L5 (1 µM), 0% in the assay on CDK11, 0% in the assay with CDK2 and 0% with CDK3.

On to `COc1ccc(CSc2nnc(-c3ccc4ncsc4c3)o2)cc1C(F)(F)F`, for which the “%Inh” value turned out to be 0% with CAMK4; 0% in the assay with CAMKK1; 0% in the assay with CAMKK2; 10% in the assay on CASK; 0% in the assay on CDC2L1; 0% in the assay on CDC2L2. Further, the “%Inh” value in the assay on CDC2L5 (setting [1]) amounted to 35%; in the assay with CDK11, 37%; with CDK2, 1%; in the assay on CDK3 it was 0%.

On to `Nc1nccc(-c2c(-c3ccc(F)cc3)ncn2C2CCN(Cc3ccccc3)CC2)n1` [SB-219980], for which the “%Inh” value with CAMK4 is recorded as 13%; with CAMKK1, 2%; in the assay with CAMKK2 it was 0%; with CASK, 0%; with CDC2L1, 7%; in the assay with CDC2L2 it was 38%. Moreover, the “%Inh” value in the assay on CDC2L5 (setting [1]) is recorded as 0%; in the assay with CDK11, 1%; with CDK2, 0%; in the assay on CDK3, 0%.
